Where “and” joins values, the source holds several entries; their conditions need not be identical. Equal entries are not always repeated. The source holds several records for some structures; these can differ, active in one and inactive in another. Calls of active or inactive are those of the source.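 How the source made its calls, unless noted: active means compound raises insulin release from rat beta cells at 5 mM glucose, no numeric limit stated; inactive means the rest.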
Assays:
[1] = stimulators of nuclear beta-catenin in C2C12, primary screen, imaging, WNT3A-conditioned medium, mouse C2C12, NPC library (AID 1117326; in the data active means nuclear beta-catenin stimulation mostly above about 4.2%, no sharp cut-off; inactive means mostly below about 10%; further: reference of the scale not given here); conditions: stronger effect = higher value
[2] = stimulators of insulin release from INS-1E, primary screen, cell-based, 5 mM glucose, NPC library (AID 1117329); conditions: rat INS-1E insulin secretion, at 10 µM, stronger effect = higher value; further: reference of the scale not given here
[3] = growth inhibition of GSK3B-pretreated HCT116 cells – cell-based, CellTiter-Glo, 0.2 to 20 µM (AID 1117336;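 active means compounds lowering colon cancer cell viability after pretreatment blocking the GSK3B kinase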); conditions: HCT116 viability after GSK3B inhibitor, at 20 µM, stronger effect = higher value
[4] = inhibition of endothelial tube formation, primary screen, imaging, VEGF stimulated, CD31 staining, tube area, NPC library (AID 1117340;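 active means compound that reduces growth-factor-driven endothelial tube area in a mixed cell culture, no cutoff stated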); conditions: VEGF-stimulated ADSC/ECFC co-culture, at 10 µM, stronger effect = higher value
[5] = glucagon-like peptide 1 release enhancers, primary assay, NCI-H716 cell line, NPC library (AID 1117341;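 active means compound raises GLP1 secretion from the human gut endocrine cells, with no numeric limit stated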; further: reference of the scale not given here); conditions: NCI-H716 cells, at 10 µM, stronger effect = higher value
[6] = HCT116 colon cancer cell growth inhibition, primary screen, CellTiter-Glo luminescence, NPC library (AID 1117342;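 active means compounds that lower survival of HCT116 colon cancer cells in the luminescence readout, no numeric limit stated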); conditions: at 20 µM (top of the series)
[7] = CellTiter-Glo luminescent readout of SW480 viability loss, NPC library primary (AID 1117343;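 active means compounds that lower viability of the colon cancer cells in the luminescence readout, with no numeric limit stated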); conditions: CellTiter-Glo luminescence; at 20 µM (top of the series)
[8] = decreased DLD-1 cellular survival, CellTiter-Glo luminescent readout, NPC compound collection, primary HTS (AID 1117346;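 active means compounds that lower survival of DLD-1 colon cancer cells in the luminescence readout, no cutoff given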); conditions: DLD-1 viability, CellTiter-Glo luminescence; at 20 µM (top of the series)

Row | SMILES | nuclear beta-catenin stimulation ([1]; at 10 µM) | nuclear beta-catenin stimulation ([1]; stimulation, at 2 µM) | insulin secretion stimulation [2] | viability decrease [3] | tube area decrease [4] | GLP1 secretion stimulation [5] | inhibition of viability [6] | viability decrease (inhibition) [7] | viability decrease (inhibition) [8]
1 | CCOC(=O)C(=O)CCc1ccccc1 | 0.7% (inactive) | 2% | 2.2% (inactive) | -4.7% (inactive) | -7.2% (inactive) | 5% (inactive) | 10.3% (inactive) | -2.4% (inactive) | 1% (inactive)
2 | CN1CCC(N(Cc2cccs2)c2ccccc2)CC1 | -0.3% (inactive) | 5.8% | 26.2% (active) | 53.9% (active) | -3.7% (inactive) | 10% (inactive) | 49.3% (inactive) | 72.8% (active) | 13.1% (inactive)
3 | O=C(OC1C[C@@H]2CC3C[C@@H](C1)N2CC3=O)c1c[nH]c2ccccc12 (stereo partly specified) | -1.1% (inactive) | -0.5% | 10.8% (inactive) | 4.3% (inactive) | -15.2% (inactive) | 0.9% (inactive) | 42% (inactive) | 12.6% (inactive) | 17.7% (inactive)
4 | O=C(COCCOCCOCC(=O)Nc1c(I)cc(I)c(C(=O)O)c1I)Nc1c(I)cc(I)c(C(=O)O)c1I | 0.1% (inactive) | -1.8% | 2.45% (inactive) | -23.9% (inactive) | -2.4% (inactive) | -3.2% (inactive) | -13.4% (inactive) | -37.4% (inactive) | -13.3% (inactive)
5 | COC(=O)c1cccnc1 | 1% (inactive) | 1.1% | -1.6% (inactive) | -2.7% (inactive) | -14.2% (inactive) | 1.1% (inactive) | -7.2% (inactive) | 17.2% (inactive) | 1.25% (inactive)
6 | Cc1cc(O)c2ccccc2c1O | 53.2% (active) and 30.1% (inactive) | 1.1% and -0.7% | 5% (inactive) and 0.4% (inactive) | 101% (active) and 99.2% (active) | 74.4% (active) and 26.8% (inactive) | -6.3% (inactive) and -0.9% (inactive) | 102% (active) and 99.5% (active) | 142% (active) and 102% (active) | 104% (active) and 101% (active)
7 | Nc1ccncc1N | 0.2% (inactive) | 0.5% | -0.7% (inactive) | -2.2% (inactive) | -31% (inactive) | 3.3% (inactive) | 3.4% (inactive) | 7.7% (inactive) | 6.9% (inactive)
8 | CCOC(=O)CN1CCCC1=O | 1.9% (inactive) | 21% | 2.1% (inactive) | 1.1% (inactive) | -17.2% (inactive) | -1.8% (inactive) | -0.8% (active) | -15.1% (inactive) | 1% (inactive)
9 | Cc1cccc(N(C)C(=S)Oc2ccc3c(c2)CCC3)c1 | 0% (inactive) | -1.8% | 3.9% (inactive) | 33.9% (inactive) | -13.8% (inactive) | -4.7% (inactive) | 55.5% (active) | 42.6% (inactive) | 55.5% (active)
10 | OC1(c2ccccc2)CCNCC1 | 0.2% (inactive) | 0.6% | -0.5% (inactive) | 6% (inactive) | -1% (inactive) | 6.9% (inactive) | 12.8% (inactive) | 5.3% (inactive) | 11.1% (inactive)
11 | CC(C=CC1=C(C)CCCC1(C)C)=CC=CC(C)=CC(=O)Oc1c(C)c(C)c2c(c1C)CC[C@@](C)(CCC[C@H](C)CCC[C@H](C)CCCC(C)C)O2 | 2.1% (inactive) | 2.2% | 2.9% (inactive) | 2.5% (inactive) | -4.2% (inactive) | 2.3% (inactive) | 32.1% (inactive) | -36.9% (inactive) | 4% (inactive)
12 | NC(Cc1ccc([N+](=O)[O-])cc1)C(=O)O (stereo unspecified) | -0.2% (inactive) | 0% | -0.8% (inactive) | -7.7% (inactive) | -16.5% (inactive) | -0.7% (inactive) | -2.8% (inactive) | -1.7% (inactive) | -20.4% (inactive)
13 | CC(C)NC(=O)c1ccc(C=O)cc1 | 0% (inactive) | -0.8% | -0.75% (inactive) | 18.8% (inactive) | -7.2% (inactive) | 2.1% (inactive) | -5.1% (inactive) | -15.1% (inactive) | -5.8% (inactive)
14 | CCCCN1CCCC[C@H]1C(=O)Nc1c(C)cccc1C | 0.3% (inactive) | 0.4% | 25.7% (active) | 26.6% (inactive) | -20.3% (inactive) | 2.9% (inactive) | 23.7% (inactive) | 21.1% (inactive) | 23.1% (inactive)

Reference: PubChem BioAssay
